From ChEMBL document CHEMBL4513216, “Probing the Open Global Health Chemical Diversity Library for Multistage-Active Starting Points for Next-Generation Antimalarials” (ACS Infect Dis, 2020)
Among all 69,000 compounds or so, about 8,600 (12%) showed an effect of 50% or more. The sample holds strong results, similar compounds and a random draw of the others, so the mix is not that of the screen.

What follows are compounds tested on Plasmodium berghei (assay: Screen against P. berghei liver stage (PbLuc), transformed with Luciferase, at 10uM). Conditions: tested at 10 uM.
Assay type: functional, HepG2

Compound | INHIBITION [%]
OCC1(NCc2cnc(-c3cccs3)s2)CCOCC1 | 0.0944
Cc1c(C(N)=O)sc2nc(C(F)(F)F)ccc12 | 54.5
Cc1nc(C)c(CC(=O)N2C[C@@H]3CC[C@H]2CN(c2cnccn2)C3)s1 | -102
O=C(Nc1nc(-c2ccccc2)ns1)N1CC[C@H](O)C1 | 9.79
O=C(CCn1cccn1)N1CC[C@@H](c2ccc3ccccc3c2)[C@H](O)C1 | -28.9
O=C(NC1CCN(c2ncccn2)CC1)c1cccc(-n2ccnc2)c1 | -2.94
Cc1ccc(CN2CCO[C@H]3[C@@H](OCc4cccnc4)CC[C@@H]32)o1 | 15.6
O=C(Cc1cccc(F)c1)NCCCNC(=O)c1cccc(O)c1 | -29.7
Clc1snnc1CN1CCCC(Cn2cncn2)C1 (centres undefined) | 62.1
CNc1cc(CNC(=O)c2cccnc2)nc(-c2ccncc2)n1 | 27.8
COCCC(C)NCc1ccccc1-n1ccnc1 (centres undefined) | 15.2
CN(C)CC1(O)CCCN(C(=O)CCc2nc3cccnc3n2C)C1 (centres undefined) | 8.64
CN1CCN(c2cc(CNC(=O)c3ccc(Cl)o3)ccn2)CC1 | 38.45
c1ccc2oc(N3CCn4c(nnc4C4CC4)C3)nc2c1 | 68.4
CC[C@@H](C)[C@H](NC(=O)CCn1cc(C(C)=O)c2ccccc21)C(=O)O | -27
CNC(=O)[C@@H]1COC[C@H]2CN(C(=O)c3ccc(OC)cc3)C[C@H]21 | -2.03
Cc1nc(C)c(CNC(=O)N2CCN(c3ccc(Cl)cn3)CC2)s1 | 95.4
Cn1nc2c(cc1=O)CN(Cc1nc(-c3ccccn3)no1)CC2 | -19.7
CC1CCC(NC(=O)c2nn(C)cc2Br)CC1 (centres undefined) | 65.2
CC(C)(C)n1cc(C(=O)N2CCN(Cc3ccccc3F)CC2)cn1 | 71.4
CCN(c1ccc(C(=O)N2CCCCCC2)cc1)S(=O)(=O)CC | 3.77
O=C1OC2(CCN(C(=O)C3NCCc4[nH]cnc43)CC2)c2ccccc21 (centres undefined) | 23.5
Cc1ccc2c(c1)SCC(=O)N2Cc1noc(C2CCCO2)n1 (centres undefined) | 14.9
CCC(C)(N)c1nc(=O)c(C)c(C)[nH]1 (centres undefined) | 43.6
CCCc1noc(C2CCCCN2C(=O)CCc2cnn(C)c2)n1 (centres undefined) | 1.56
COCC1CCN(C(C(=O)O)c2c(F)cccc2OC(C)C)CC1 (centres undefined) | 35.1

Compound | INHIBITION [%]
CN(C)c1cc(C(=O)N2CCCCC2CNS(C)(=O)=O)ccn1 (centres undefined) | -8.11
CC(=O)NCCNC(=O)NCc1ccc(-n2ccc(C(F)(F)F)n2)cc1 | -12.1
O=C(CCc1nc(C2CC2)no1)c1ccc2c(c1)OCCO2 | -5.22
O=C1CC2(CCCCN2C(=O)c2ccoc2)CN1Cc1ccccc1 (centres undefined) | 24.8
Cc1cc(C)nc(N2CCC(c3cccc(CCC(=O)O)n3)CC2)n1 | 4.13
CNc1snc(C)c1C(=O)NC(C)CC(=O)c1cccs1 (centres undefined) | 44.6
COc1cccc2c1OCC(C(=O)N(C)CCCc1cnn(C)c1)C2 (centres undefined) | 40.9
COC(=O)C(NC(=O)CCOC(C)C)c1cc(F)ccc1F (centres undefined) | -19.9
COCCN1CCc2cc(C(=O)O)c(NCC3CC3)nc2CC1 | -17.2
O=C(c1cnccn1)N1CCN(c2ccnc3ccsc23)CC1 | -7.46
Clc1ccc(CNc2ccc(Cl)cn2)cc1 | -151
Cc1cc(C2CCCN(S(=O)(=O)c3cn(C)cn3)C2)ccn1 (centres undefined) | 12.8
CCn1nc2c(cc1=O)CN(CCCN1CCCC1=O)CC2 | 16.8
CCC(C)CN1CCC(n2cc(C3CCCCC3)nn2)CC1 (centres undefined) | 77.6
CN(Cc1ccccc1)C(=O)Cn1nc(N2CCSCC2)ccc1=O | -22.9
CCOc1ccc(OCC)c(NCc2cc(C)on2)c1 | 71.2
CN(Cc1ccccn1)CC1CCCN1c1cccnn1 (centres undefined) | -8.11
Nc1nc(CNc2nccc(CCC(F)(F)F)n2)cs1 | 32.7
Cc1cc(CNC2(CO)CCOCC2)ccc1Br | 18.6
COCc1cccc(CNC(=O)c2c(C)noc2C(C)C)c1 | 42.9
CC(C(=O)NCc1ccc(N2CCCC2)nc1)S(C)(=O)=O (centres undefined) | 45.7
CC(C)(C)n1ncc2c(=O)n(CC(=O)NCc3ccccc3Cl)cnc21 | 71.4
Cc1cnc(C)c(N2C[C@H]3OC(=O)N(C4CCCC4)[C@H]3C2)n1 | 68.1
CN(C)C(=O)[C@H]1CCS(=O)(=O)[C@@H]2CN(c3ncccn3)C[C@H]12 | 61.1
CC(Cc1c(F)cccc1F)NC(=O)NCc1ncnn1C (centres undefined) | 51.4
CCc1cnccc1C(=O)NC1CCN(C(=O)OC)CC1 | -7.16

Compound | INHIBITION [%]
c1ccc2c(c1)CCN(c1nc(N3CCOCC3)c3nn[nH]c3n1)C2 | 54
CC(=O)N1CC2(CCN(c3nccc4ccccc34)CC2)CC1C(=O)O (centres undefined) | 29.2
CCN(CC)C(CNC(=O)c1c(C)noc1C(C)C)c1ccsc1 (centres undefined) | 33.7
CC(C)C[C@@H](C(N)=O)n1cc(-c2cncnc2)nn1 | 12.8
Cc1cc(C(=O)NCc2cccs2)c2c(C3CCCN3)noc2n1 (centres undefined) | 29.2
CN(CCc1ccc2c(c1)CCO2)C1CCS(=O)(=O)CC1 | 19
Cc1cccc(C(=O)N2CCCCC2c2nc(C)cs2)n1 (centres undefined) | -21.9
CCCN1Cc2cc(Br)ccc2OCC1=O | 68
Cn1ncc2c(NC3CN4CCC3CC4)nc(-c3ccncc3)nc21 (centres undefined) | 53.2
COc1ccc(C(C)NC(=O)c2nn(C)c(C)c2Br)cc1 (centres undefined) | 30.2
CC(C)CSCCCNC(=O)C1CCOC1 (centres undefined) | 33.7
O=C(NCCc1nnc2n1CCC2)NCC1(c2ccc(F)cc2)CC1 | 9.63
CC(=O)c1c(C)nn(CC(=O)N2Cc3cnc(C(C)(C)C)nc3C2)c1C | -10.4
Cc1cc(-c2cnc(N3CCNC(=O)C3)nc2-c2sccc2C)on1 | 0.301
CN(Cc1cccs1)C(=O)CN1CCCCC1Cn1cncn1 (centres undefined) | 59.3
COCCCC1(CO)CCCN(CCOC)C1 (centres undefined) | -6.88
COc1c(C2CCCN2Cc2nc(C3CC3)no2)c(C)nn1C (centres undefined) | 52.3
NC(=O)N1CC[C@@H]2O[C@H](COCC(=O)N3CCCC3)CC[C@@H]21 | -27.9
O=C(Nc1c(N2CCCC2)cccc1N1CCCC1)c1cnccn1 | 48
Cc1noc(C)c1CN1CCc2nn(C(C)C)c(=O)cc2C1 | 54.4
Cn1ccnc1CN1CCO[C@H]2C(CNC(=O)c3ccco3)CC[C@@H]21 (some centres undefined) | 16.9
Cc1ccc(C)c(OCC(O)Cn2ncc3cnn(C)c(=O)c32)c1 (centres undefined) | -28.9
CCCN(Cc1nnnn1C1CC1)CC1COc2ccccc2O1 (centres undefined) | -16.6
Cn1cc(C(=O)N2CCCC(Cc3nccs3)C2)cn1 (centres undefined) | 20.2
OCc1ccc(CN(CCCn2ccnc2)Cc2ccncc2)o1 | 42.1
Cc1cc(C(=O)CN(Cc2cccnc2)CC2CCCO2)c(C)[nH]1 (centres undefined) | 10.7

Compound | INHIBITION [%]
Cc1cccnc1NC(=O)NCc1cccnc1OC(C)C | 19.4
CN(C)CCOCC1CN(C(=O)N2CCCC2)Cc2ccnn2C1 (centres undefined) | 46.6
CC(C)c1ocnc1C(=O)NC(c1nnc2n1CCNCC2)C(C)C (centres undefined) | 65.5
COC(=O)CCCC(=O)N1CCCCC1c1ccc(F)cc1 (centres undefined) | 34.1
CCC[C@@H]1CN(Cc2cc3c(cc2OC)OCO3)C[C@H]1C(=O)O | 35.1
CS(=O)(=O)N1CCCn2nc(CNc3ncccn3)cc2C1 | 34.9
Cn1cc(C[C@H]2[C@H](O)CCN2Cc2ccncc2)cn1 | 46.2
Cc1ccc(C2(O)CCN(C(=O)c3sccc3S(N)(=O)=O)CC2)nc1 | -11.3
Cn1nc(Br)c2c(NCCN)ncnc21 | 15.7
Cc1cc(CN(CCO)Cc2cc(Br)ccc2F)no1 | 37.8
O=C(CCc1ccccc1F)NS(=O)(=O)c1ccc2c(c1)OCCO2 | 50.3
CN1CCN(CCO)C(=O)C12CCN(c1nccs1)CC2 | 23.1
Cc1ccnc(CNC(=O)C2CC(=O)N(CCN(C)C)C2)c1 (centres undefined) | 8.41
CN(C)C(=O)CN1CC[C@]2(CN(CC3CC3)C[C@H]2c2ccccc2)C1=O | 26.5
Cc1n[nH]c(C)c1NC(=O)CN1CCCC1c1c(C)nn(C)c1C (centres undefined) | 9.54
COc1ccc(C2c3c(n[nH]c3C)N=C3COC(=O)C32)cc1OC (centres undefined) | -2.37
CCC1CN(c2nnc(C)c(C)c2C#N)CCO1 (centres undefined) | 17.8
CCC[C@H]1CN(CCS(C)(=O)=O)C[C@@H]1NC(=O)c1cccnn1 | -25.2
Cc1cnc(C(=O)N2CCOCC2C)cn1 (centres undefined) | 33.7
CC(=O)N1CCN(Cc2c(C)ccc3ccccc23)CC(O)C1 (centres undefined) | 44.3
Cc1noc([C@@H]2C[C@@H]3CCN(c4nnc(C)s4)C[C@H]3O2)n1 | -21.1
CN(C)C(=O)CN1C[C@H]2CC[C@@H](C1)N(C(=O)Cc1ccccc1Cl)C2 | 25.1
COCC(=O)N(C)Cc1cccc(Cl)c1 | 15
Cc1nc(N2CC[C@@H](c3ccc4ccccc4c3)[C@H](O)C2)no1 | 31.2
CC(=O)NC1CCN(c2nc(N(C)C)nc3c2CCN(C(C)=O)C3)CC1 | 58.9
COCC(=O)NC1CC2(CCN(Cc3ccco3)CC2)c2ccccc21 (centres undefined) | 32.4
